Reference: ChEMBL document CHEMBL3988442, “University of Dundee, Small-Polar-MMV Screening Library” (2021)
For some assays here: Potency and affinity values are given separately.

Columns and labels:
[1] = biological target: Protein translocase subunit SecA (Escherichia coli (strain K12)) (UniProt P10408); test: Assay to Identify E. coli SecA ATPase Inhibitors; type: functional; set-up: scale not given: direction of the effect not stated beside the values; conditions: 30 µM
[2] = biological target: T1, Ubiquitin-activating enzyme e1, putative (Leishmania donovani (strain BPK282A1)) (UniProt E9BSI1); test: Leishmania donovani Ubiquitin Activating Enzyme (LdE1); type: functional; set-up: scale not given: direction of the effect not stated beside the values; conditions: 30 µM
T1 sequence (whole entry): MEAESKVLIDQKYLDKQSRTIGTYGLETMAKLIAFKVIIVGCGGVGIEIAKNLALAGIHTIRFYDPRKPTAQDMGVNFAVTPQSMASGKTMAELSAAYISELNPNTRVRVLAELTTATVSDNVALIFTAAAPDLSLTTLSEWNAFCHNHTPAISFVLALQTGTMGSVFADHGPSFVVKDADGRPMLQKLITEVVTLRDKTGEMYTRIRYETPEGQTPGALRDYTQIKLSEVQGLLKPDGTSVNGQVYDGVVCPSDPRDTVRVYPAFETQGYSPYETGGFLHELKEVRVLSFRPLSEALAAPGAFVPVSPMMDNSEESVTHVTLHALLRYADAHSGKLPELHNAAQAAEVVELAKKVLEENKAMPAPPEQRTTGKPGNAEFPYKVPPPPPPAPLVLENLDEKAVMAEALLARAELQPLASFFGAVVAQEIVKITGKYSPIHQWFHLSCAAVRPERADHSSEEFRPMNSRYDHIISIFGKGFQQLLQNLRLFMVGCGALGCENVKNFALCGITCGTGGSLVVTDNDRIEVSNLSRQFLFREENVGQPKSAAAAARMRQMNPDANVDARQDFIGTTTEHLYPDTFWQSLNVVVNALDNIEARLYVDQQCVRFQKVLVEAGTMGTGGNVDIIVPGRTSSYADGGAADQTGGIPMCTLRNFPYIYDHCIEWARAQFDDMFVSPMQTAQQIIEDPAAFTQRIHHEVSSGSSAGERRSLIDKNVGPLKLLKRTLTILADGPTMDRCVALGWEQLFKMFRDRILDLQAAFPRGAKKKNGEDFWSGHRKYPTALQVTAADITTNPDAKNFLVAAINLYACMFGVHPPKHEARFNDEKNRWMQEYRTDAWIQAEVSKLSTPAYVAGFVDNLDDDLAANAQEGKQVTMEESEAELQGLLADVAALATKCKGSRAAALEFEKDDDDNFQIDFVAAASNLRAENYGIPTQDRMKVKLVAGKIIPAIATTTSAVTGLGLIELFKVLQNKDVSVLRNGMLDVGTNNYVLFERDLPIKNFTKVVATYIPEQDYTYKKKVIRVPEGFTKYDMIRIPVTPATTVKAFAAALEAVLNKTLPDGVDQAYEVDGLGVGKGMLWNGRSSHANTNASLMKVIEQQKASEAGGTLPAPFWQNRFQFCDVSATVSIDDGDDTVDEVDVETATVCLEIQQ

[3] = biological target: AMP-activated protein kinase, AMPK (Homo sapiens) (UniProt P54646+O43741+P54619+Q9UGJ0+Q9Y478+Q13131+Q9UGI9); test: AMP-dependent Kinase enzyme assay. An in vitro enzyme assay that detects ADP turnover that is directly proportional to AMPK activity. This uses naive AMPK that is activated during the assay with MK-8722; type: functional; set-up: scale not given: direction of the effect not stated beside the values; conditions: 30 µM
[4] = biological target: Sialic acid-binding Ig-like lectin 9 (Homo sapiens) (UniProt Q9Y336); test: Hs-Siglec9 ALPHAscreen SOP 20170721; set-up: scale not given: direction of the effect not stated beside the values; conditions: 10 µM
Chain of Sialic acid-binding Ig-like lectin 9 (Homo sapiens) (Q9Y336 whole entry): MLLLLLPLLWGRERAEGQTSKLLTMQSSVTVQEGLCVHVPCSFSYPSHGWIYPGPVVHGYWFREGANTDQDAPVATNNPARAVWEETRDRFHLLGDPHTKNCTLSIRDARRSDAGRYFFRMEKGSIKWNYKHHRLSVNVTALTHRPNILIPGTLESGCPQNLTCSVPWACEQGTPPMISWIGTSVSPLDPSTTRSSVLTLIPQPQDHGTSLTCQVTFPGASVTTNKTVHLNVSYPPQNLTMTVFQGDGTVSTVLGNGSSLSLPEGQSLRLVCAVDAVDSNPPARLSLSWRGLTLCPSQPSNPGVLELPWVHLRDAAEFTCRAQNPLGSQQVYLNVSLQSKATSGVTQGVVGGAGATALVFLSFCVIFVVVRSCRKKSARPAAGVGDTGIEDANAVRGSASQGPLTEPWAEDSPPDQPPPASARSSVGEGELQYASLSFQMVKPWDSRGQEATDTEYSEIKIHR

[5] = tested on: Trypanosoma cruzi; test: Trypanosoma cruzi phosphomannomutase and mannose-1-phosphate guanylyltransferase assay; type: functional; set-up: scale not given: direction of the effect not stated beside the values; conditions: 10 µM
[6] = biological target: T2, Arginase-2, mitochondrial (Homo sapiens) (UniProt P78540); test: in vitro enzyme assay to detect the production of urea directly proportional to the activity of Arginase II; type: functional; set-up: scale not given: in the data most compounds retested in dose-response had high values
T2 sequence (whole entry): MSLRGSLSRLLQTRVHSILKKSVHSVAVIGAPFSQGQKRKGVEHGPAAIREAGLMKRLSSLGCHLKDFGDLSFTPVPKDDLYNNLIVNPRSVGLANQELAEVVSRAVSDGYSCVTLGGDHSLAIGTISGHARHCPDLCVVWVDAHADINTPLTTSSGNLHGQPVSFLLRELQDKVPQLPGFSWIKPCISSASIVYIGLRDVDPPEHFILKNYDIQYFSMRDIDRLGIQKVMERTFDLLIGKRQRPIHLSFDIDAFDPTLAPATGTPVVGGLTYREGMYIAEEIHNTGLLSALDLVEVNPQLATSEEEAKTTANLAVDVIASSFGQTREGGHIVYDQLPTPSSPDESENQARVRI

[7] = biological target: T3, Proteasome subunit beta (Trypanosoma cruzi) (UniProt O96673); test: Trypanosoma cruzi proteasome chymotrypsin-like activity (TcProtChymo) assay.; type: functional; set-up: scale not given: in the data most compounds retested in dose-response had high values; conditions: 9.37 µM
T3 sequence (whole entry): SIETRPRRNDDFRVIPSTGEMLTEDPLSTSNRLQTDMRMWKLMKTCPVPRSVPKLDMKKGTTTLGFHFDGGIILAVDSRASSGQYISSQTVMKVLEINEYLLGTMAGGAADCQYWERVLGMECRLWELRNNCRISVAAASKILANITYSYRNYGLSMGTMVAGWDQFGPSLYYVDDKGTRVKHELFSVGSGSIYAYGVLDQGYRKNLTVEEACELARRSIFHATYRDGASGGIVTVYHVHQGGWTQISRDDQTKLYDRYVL

[8] = organism: Homo sapiens; test: To identify inhibition of the IFN signalling (Jak-Stat) pathway via expression of an eGFP reporter gene under the control of an IFN-stimulated response element (ISRE) containing MxA promoter.; type: functional; set-up: scale not given: direction of the effect not stated beside the values; conditions: 30 µM
[9] = biological target: T4, Tyrosyl-tRNA synthetase, putative (Trypanosoma cruzi (strain CL Brener)) (UniProt Q4DSP6); test: Trypanosoma cruzi tyrosyl tRNA synthetase (TcYRS) _High Tyrosine SOP; type: functional; set-up: scale not given: in the data most compounds retested in dose-response had high values; conditions: 30 µM
T4 sequence (whole entry): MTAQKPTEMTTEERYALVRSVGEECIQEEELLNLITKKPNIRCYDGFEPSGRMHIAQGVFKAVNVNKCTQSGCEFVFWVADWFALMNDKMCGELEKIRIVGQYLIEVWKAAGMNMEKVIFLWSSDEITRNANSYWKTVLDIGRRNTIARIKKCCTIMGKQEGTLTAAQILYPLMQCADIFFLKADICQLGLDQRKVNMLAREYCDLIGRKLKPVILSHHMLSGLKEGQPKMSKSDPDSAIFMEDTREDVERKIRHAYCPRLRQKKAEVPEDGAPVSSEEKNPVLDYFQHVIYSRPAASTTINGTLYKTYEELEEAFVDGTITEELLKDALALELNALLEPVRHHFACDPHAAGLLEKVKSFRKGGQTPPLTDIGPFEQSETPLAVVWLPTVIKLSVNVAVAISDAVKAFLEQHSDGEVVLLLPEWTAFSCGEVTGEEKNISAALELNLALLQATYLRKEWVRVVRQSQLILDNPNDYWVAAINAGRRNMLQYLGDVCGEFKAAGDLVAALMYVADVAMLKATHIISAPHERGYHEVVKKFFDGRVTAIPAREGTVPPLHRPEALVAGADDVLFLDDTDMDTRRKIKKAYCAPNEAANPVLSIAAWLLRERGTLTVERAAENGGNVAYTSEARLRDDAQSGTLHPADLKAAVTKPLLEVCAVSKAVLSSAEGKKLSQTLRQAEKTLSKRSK

[10] = biological target: T4, Tyrosyl-tRNA synthetase, putative (Trypanosoma cruzi (strain CL Brener)); test: Trypanosoma cruzi tyrosyl tRNA synthetase (TcYRS) SOP; type: functional; set-up: scale not given: direction of the effect not stated beside the values; conditions: 30 µM
[11] = biological target: Chromo domain-containing protein 1 (Saccharomyces cerevisiae (strain ATCC 204508 / S288c) (Baker's yeast)) (UniProt P32657); test: ScCHD-1 Enzyme Inhibition Assay; type: functional; set-up: scale not given: in the data most compounds retested in dose-response had high values; conditions: 30 µM
Chain of Chromo domain-containing protein 1 (Saccharomyces cerevisiae (strain ATCC 204508 / S288c) (Baker's yeast)) (P32657 whole entry, the tested form may be a part): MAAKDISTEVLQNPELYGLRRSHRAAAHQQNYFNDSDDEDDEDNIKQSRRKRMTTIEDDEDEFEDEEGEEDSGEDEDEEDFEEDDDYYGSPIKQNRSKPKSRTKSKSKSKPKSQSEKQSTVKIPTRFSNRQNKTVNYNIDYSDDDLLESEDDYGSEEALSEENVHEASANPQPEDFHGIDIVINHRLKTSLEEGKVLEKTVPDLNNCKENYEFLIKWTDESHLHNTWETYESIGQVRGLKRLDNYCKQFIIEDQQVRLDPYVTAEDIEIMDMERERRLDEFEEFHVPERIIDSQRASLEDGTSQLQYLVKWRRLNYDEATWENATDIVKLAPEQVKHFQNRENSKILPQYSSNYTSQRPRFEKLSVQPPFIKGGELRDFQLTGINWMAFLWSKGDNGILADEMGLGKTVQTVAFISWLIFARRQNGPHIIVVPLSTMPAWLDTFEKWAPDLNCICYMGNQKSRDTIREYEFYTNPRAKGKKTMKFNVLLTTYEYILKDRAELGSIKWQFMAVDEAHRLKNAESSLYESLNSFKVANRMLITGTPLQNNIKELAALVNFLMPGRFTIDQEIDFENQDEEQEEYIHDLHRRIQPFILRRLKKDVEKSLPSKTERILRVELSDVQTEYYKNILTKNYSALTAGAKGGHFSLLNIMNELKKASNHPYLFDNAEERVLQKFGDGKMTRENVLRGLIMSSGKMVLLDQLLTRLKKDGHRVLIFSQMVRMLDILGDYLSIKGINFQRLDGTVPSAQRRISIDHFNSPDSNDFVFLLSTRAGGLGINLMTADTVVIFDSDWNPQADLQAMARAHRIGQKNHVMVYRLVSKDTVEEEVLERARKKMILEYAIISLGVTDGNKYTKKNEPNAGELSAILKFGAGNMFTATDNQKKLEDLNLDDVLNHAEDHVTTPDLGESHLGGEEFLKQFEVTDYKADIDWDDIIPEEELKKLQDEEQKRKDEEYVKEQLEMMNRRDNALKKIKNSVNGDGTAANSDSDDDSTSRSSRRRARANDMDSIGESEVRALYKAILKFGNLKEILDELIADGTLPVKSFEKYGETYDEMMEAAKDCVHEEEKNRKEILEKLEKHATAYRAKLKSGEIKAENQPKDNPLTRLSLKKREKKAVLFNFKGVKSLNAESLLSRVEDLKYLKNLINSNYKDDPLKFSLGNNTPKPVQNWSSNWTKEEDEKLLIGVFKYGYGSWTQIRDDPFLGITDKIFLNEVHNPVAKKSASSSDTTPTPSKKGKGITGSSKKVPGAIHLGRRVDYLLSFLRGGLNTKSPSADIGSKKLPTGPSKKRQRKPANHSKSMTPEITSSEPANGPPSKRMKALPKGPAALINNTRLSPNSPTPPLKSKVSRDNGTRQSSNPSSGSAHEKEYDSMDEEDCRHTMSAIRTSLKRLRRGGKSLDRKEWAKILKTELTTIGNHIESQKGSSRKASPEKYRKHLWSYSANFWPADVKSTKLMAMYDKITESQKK

[12] = biological target: T5, Methionyl-tRNA synthetase, putative (Leishmania donovani (strain BPK282A1)) (UniProt E9BF75); test: Leishmania donovani Methionine tRNA synthetase (LdMetRS):v7. Dose response assay; type: functional; set-up: conc 80 nM, time 150 minutes
T5 sequence (whole entry): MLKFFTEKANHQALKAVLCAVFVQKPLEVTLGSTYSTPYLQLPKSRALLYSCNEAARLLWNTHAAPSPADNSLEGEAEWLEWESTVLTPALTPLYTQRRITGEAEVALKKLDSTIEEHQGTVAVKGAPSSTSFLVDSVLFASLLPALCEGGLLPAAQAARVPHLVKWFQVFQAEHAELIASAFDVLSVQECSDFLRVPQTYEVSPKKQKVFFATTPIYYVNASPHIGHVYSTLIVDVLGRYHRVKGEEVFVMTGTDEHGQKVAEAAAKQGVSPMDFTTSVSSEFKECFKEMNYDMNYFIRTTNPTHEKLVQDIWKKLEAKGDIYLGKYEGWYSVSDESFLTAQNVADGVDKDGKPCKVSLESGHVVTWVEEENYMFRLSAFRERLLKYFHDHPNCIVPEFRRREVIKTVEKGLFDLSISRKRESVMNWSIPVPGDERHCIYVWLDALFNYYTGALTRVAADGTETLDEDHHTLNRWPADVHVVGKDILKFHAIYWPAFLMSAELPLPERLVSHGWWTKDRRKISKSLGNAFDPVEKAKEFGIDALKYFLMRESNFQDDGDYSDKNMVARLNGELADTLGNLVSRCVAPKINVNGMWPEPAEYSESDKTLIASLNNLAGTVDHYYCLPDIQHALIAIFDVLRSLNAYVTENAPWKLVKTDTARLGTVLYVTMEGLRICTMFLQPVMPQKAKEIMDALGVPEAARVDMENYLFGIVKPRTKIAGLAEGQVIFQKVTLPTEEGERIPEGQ

Chain of Protein translocase subunit SecA (Escherichia coli (strain K12)) (P10408 whole entry): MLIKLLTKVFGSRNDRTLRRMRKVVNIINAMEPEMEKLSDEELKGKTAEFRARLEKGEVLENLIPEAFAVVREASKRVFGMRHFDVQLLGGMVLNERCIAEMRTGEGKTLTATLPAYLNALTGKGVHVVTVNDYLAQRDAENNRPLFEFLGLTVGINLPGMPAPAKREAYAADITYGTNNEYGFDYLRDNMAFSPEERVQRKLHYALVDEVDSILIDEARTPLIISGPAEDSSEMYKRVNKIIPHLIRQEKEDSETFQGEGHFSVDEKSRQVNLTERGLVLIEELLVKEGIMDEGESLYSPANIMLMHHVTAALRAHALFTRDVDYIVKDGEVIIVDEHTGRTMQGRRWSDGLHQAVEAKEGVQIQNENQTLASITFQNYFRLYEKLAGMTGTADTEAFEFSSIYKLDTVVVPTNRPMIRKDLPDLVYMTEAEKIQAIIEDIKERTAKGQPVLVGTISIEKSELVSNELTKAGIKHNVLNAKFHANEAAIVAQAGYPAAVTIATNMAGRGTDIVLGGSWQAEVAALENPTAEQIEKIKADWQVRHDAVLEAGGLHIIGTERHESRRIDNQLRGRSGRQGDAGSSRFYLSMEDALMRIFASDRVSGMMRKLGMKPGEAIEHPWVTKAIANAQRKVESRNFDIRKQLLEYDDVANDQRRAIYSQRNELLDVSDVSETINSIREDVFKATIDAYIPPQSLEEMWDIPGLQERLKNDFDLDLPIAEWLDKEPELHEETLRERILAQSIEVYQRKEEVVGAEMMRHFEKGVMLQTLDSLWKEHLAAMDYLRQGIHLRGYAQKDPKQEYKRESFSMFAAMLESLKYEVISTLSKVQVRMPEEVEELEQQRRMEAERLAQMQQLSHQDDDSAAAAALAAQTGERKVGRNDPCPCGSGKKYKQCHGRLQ

CC1CCN(S(=O)(=O)c2cccn(CC(=O)NC3CCCC3)c2=O)CC1 gave a Percent Effect [1] of -2.96%, a Percent Effect [2] of 5.48% and a Percent Effect [3] of -5.65%. The Percent Effect [4] was -2%, the Percent Effect [5] was -5.68% and the Percent Effect ([6]; 30 µM) was 2.7%. The Percent Effect ([6]; 33.3 µM) was 0.455%, the Percent Effect [7] was 17.2% and the Percent Effect [8] was 4.13%. It also gave a Percent Effect [9] of 3.23%, a Percent Effect [10] of 10% and a Percent Effect [11] of -2.6%.

Molecule CC1CCCN(CC(=O)N2CCC(c3ncc4c(n3)CCNC4)CC2)C1 (configuration not stated) has a PXC50 ([12]; MAX_EFFECT 4.401408451) of less than 4, a PXC50 ([12]; MAX_EFFECT 5.700712589) of less than 4 and a Percent Effect [1] of -3.77%. The Percent Effect [2] was 2.67%, the Percent Effect [3] was 14.5% and the Percent Effect [4] was -3.5%. It also gave a Percent Effect [5] of 0.394%, a Percent Effect ([6]; 33.3 µM) of -0.699% and a Percent Effect [7] of 5.02%. It also gave a Percent Effect [8] of 3.99%, a Percent Effect [9] of -1.06% and a Percent Effect [10] of -3.85%. The Percent Effect [11] was 2.27%.

In the case of FC1(F)CCN(Cc2cccnc2)CC12CCN(c1ccccn1)C2 (configuration not stated), the PXC50 ([12]; MAX_EFFECT 12.14788732) is reported as less than 4, the PXC50 ([12]; MAX_EFFECT 12.35154394) is reported as less than 4 and the Percent Effect [1] is reported as -2.18%. For the same molecule, the Percent Effect [2] was 16.2%, the Percent Effect [3] was 5.61% and the Percent Effect [4] was -2.07%. The Percent Effect [5] was -4.99%, the Percent Effect ([6]; 33.3 µM) was 17.5% and the Percent Effect [7] was 21.4%. For the same molecule, the Percent Effect [8] was 33.7%, the Percent Effect [9] was 1.08% and the Percent Effect [10] was 12.8%. It also gave a Percent Effect [11] of -3.06%.

For Cc1ccc([C@@H]2CN(S(=O)(=O)C(C)C)C[C@H]2N(C)C)cc1, the Percent Effect [1] was -6.03%, the Percent Effect [2] was 13.5% and the Percent Effect [3] was -2.84%. It also gave a Percent Effect [4] of 23.9%, a Percent Effect [5] of 7.33% and a Percent Effect ([6]; 30 µM) of -14.6%. For the same molecule, the Percent Effect ([6]; 33.3 µM) was 4.22%, the Percent Effect [7] was -0.258% and the Percent Effect [8] was -1%. For the same molecule, the Percent Effect [9] was 3.23%, the Percent Effect [10] was 18.5% and the Percent Effect [11] was -8.94%.

COc1ccc(C2SC(C)=Nc3c2c(=O)[nH]n3C2CCCCC2)cc1O (configuration not stated) was tested, and the Percent Effect [1] was 1.71%, the Percent Effect [2] was 17.3% and the Percent Effect [3] was 0.637%. For the same molecule, the Percent Effect [4] was -1.4%, the Percent Effect [5] was 0.786% and the Percent Effect ([6]; 30 µM) was -3.78%. It also gave a Percent Effect ([6]; 33.3 µM) of -25.2%, a Percent Effect [7] of 15.3% and a Percent Effect [8] of 39.9%. It also gave a Percent Effect [9] of 43.4%, a Percent Effect [10] of 48.7% and a Percent Effect [11] of -12.8%.
